# Screening results: PubChem BioAssay, several laboratories
# Compounds with a hit are over-represented: about 3.1% of the library has one in this group of screens.
# Mtb FBA inh: inhibits M. tuberculosis FBA enzyme; 2.3% of 360,000 active; purified M. tuberculosis FBA, fluorescence read-out; inhibition, % at 1 µM; P9WQA3;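 also: 0% = vehicle and 100% = reference inhibitor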
# Target sequence (P9WQA3 whole entry, looked up): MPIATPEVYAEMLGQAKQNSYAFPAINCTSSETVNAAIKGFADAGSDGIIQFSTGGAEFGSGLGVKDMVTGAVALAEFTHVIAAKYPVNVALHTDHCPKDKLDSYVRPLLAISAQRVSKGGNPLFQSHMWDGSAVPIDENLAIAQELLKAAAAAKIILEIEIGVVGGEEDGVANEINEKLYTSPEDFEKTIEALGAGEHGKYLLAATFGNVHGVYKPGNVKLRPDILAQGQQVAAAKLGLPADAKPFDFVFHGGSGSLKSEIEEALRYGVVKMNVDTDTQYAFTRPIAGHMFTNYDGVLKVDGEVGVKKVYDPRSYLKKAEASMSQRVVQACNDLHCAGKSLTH
# BioA inh: inhibitors of Mycobacterium tuberculosis BioA enzyme; purified M. tuberculosis BioA enzyme, plate reader; inhibition, % at 9.99 µM; 0.096% of 360,000 active; in the data active = inhibition above about 40%; inconclusive = no clear call, values can overlap the other calls
# GDH-TPI counter-1: inhibits GDH-TPI coupling enzymes, artifact for Mtb FBA screen; GDH-TPI coupled enzyme counterscreen, NADH absorbance; 1.2% of 360,000 active; inhibition, % at 4.8 µM; in the data active = inhibition above about 30%;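 also: 0% = DMSO wells and 100% = wells lacking the enzyme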
# FadD28 binding: inhibitors of Mycobacterium tuberculosis FadD28 bisubstrate binding; FadD28 bisubstrate probe binding, fluorescence polarization; inhibition, % at 12.5 µM; 0.22% of 360,000 active; in the data active = inhibition above about 8.5%, passing the limit was not always enough; inconclusive = no clear call, values can overlap the other calls
# 3CLpro inhibitor: SARS-CoV 3CLpro protease inhibition; inhibition, % at 6 µM; AID 1706; 0.14% of 290,000 active; recombinant SARS-CoV 3CLpro, quenched FRET peptide cleavage; in the data active = inhibition above about 12%
# Mtb FBA inh conf: confirmation of M. tuberculosis fructose-bisphosphate aldolase inhibitors | shares compounds with Mtb FBA inh | purified M. tuberculosis FBA, fluorescence read-out | inhibition, % at 1 µM | 78% of 5,600 active | AID 651616;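 also: 0% = vehicle wells and 100% = reference inhibitor wells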
# GDH-TPI counter-2: inhibits GDH-TPI coupling enzymes, flagging Mtb FBA hits; shares compounds with Mtb FBA inh; GDH-TPI coupled enzyme counterscreen, fluorescence; inhibition, % at 1 µM; 81% of 5,600 active; in the data active = inhibition above about 10%
# * = called active by the depositor; u = inconclusive; x = no result shown; + = active, no number. Rule as the data show it, unless noted: active = inhibition above about 27%; inactive = the rest.
SMILES,Mtb FBA inh,BioA inh,GDH-TPI counter-1,FadD28 binding,3CLpro inhibitor,Mtb FBA inh conf,GDH-TPI counter-2
C[C@H](CO)N1C[C@H](C)[C@@H](CN(C)C(=O)Nc2ccc3c(c2)OCO3)Oc2ccc(NC(=O)Cc3cn(C)c4ccccc34)cc2CC1=O,x,-2.8,x,x,x,x,x
Cc1ccc2nc(-c3ccc(C#N)cc3)c(Cc3cccc(Cl)c3)n2c1,40.9*,1.1,x,-4.0,x,35.2*,34.7*
O=C(COc1ccc2ccc(=O)oc2c1)NC(Cc1ccc(Cl)cc1)C(=O)O (configuration not stated),18.1,1.0,13.7,-4.4,-3.4,x,x
CC1CCc2c(sc(Nc3nc4c(F)cccc4s3)c2C(N)=O)C1 (configuration not stated),27.8*,x,15.0,0.0,-0.6,113.3*,98.8*
CCOC(=O)Cn1cc(Cn2c3ccccc3c(=O)n2C(C)C)nn1,68.6*,-0.3,x,1.0,x,7.7,1.2
O=C1NC(c2ccco2)Nc2ccccc21 (configuration not stated),42.8*,-2.4,1.9,-3.0,-5.6,57.0*,49.2*
C[C@@H]1CN([C@@H](C)CO)S(=O)(=O)c2ccc(C#CC3(O)CCCC3)cc2O[C@@H]1CN(C)C(=O)Nc1ccccc1,x,-3.0,x,x,x,x,x
Cc1ccc2[nH]c3c(NCCCN4CCCC4=O)ncnc3c2c1,38.9*,x,5.7,2.1,-1.4,25.7,27.0*
CCOC(=O)Cc1csc(/N=C/c2c(O)n(-c3ccc(C)cc3C)c(=O)c3ccccc23)n1,52.9*,-0.2,13.6,0.5,-1.0,59.5*,41.8*
COc1cc(C(=O)NCCCNc2nc3cc(C)c(C)cc3cc2C#N)cc(OC)c1OC,52.4*,x,5.3,0.4,-2.2,75.3*,61.9*
O=C(COc1ccc([N+](=O)[O-])cc1)Nc1nc(-c2ccccn2)cs1,27.9*,0.0,10.0,-5.1,x,+,+
COc1cc(-c2cnc3c(NC=O)cc(-c4ccc(N5CCN(C)CC5)cc4)cn23)cc(OC)c1OC,1.1,-0.3,10.7,-0.4,x,x,x
COc1ccc2oc(C(F)(F)C(F)F)cc(=O)c2c1,42.9*,-3.8,13.6,-0.1,7.2,74.8*,52.4*
CCOC(=O)C1CCN(C(=O)Nc2ccc3nccnc3c2)CC1,36.9*,1.3,19.5,-4.3,-1.0,56.8*,37.5*
COC(=O)C1=C(C)NC(=S)NC1c1ccc(-c2cccc(Cl)c2)o1 (configuration not stated),-1.0,x,4.7,0.6,3.9,x,x
O=C1c2cccc3cccc(c23)C(=O)N1Cc1cccnc1,41.3*,x,21.9,-3.7,-3.2,2.9,0.3
CCCNC(=O)c1c(N)n(CC2CCCO2)c2nc3ccccc3nc12 (configuration not stated),98.9*,x,15.2,2.2,-0.4,100.8*,78.6*
CCC(C)(C)n1nnnc1C(C(C)C)N(Cc1ccco1)Cc1cc2cc3c(cc2[nH]c1=O)OCO3 (configuration not stated),29.3*,-1.6,8.7,0.1,-3.4,51.9*,44.0*
c1ccc(Cn2c(-c3ccccc3)nc3nc4ccccc4nc32)cc1,56.3*,-0.7,43.2*,-0.9,9.1,161.1*,132.0*
C[C@H](CO)N1C[C@H](C)[C@@H](CN(C)S(=O)(=O)c2ccc(C(F)(F)F)cc2)OCc2ccccc2-c2ccccc2C1=O,x,2.2,x,x,x,x,x
COc1ccccc1-c1cc(-c2ccc(O)cc2)nc(N)c1C#N,66.4*,x,22.8,-3.0,-1.6,139.9*,109.2*
Cc1[nH]c2ccc(C(=O)N3CCN(c4ccc(F)cc4)CC3)cc2c1C,30.3*,-3.0,9.5,-0.3,4.6,158.2*,119.8*
COc1ccc(-c2nc3ccccc3s2)cc1NC(C)=O,72.7*,x,39.0*,-2.7,2.8,138.3*,117.7*
COCCNC(=O)C[C@@H]1CC[C@H]2[C@H](COc3ccc(NC(C)=O)cc3C(=O)N2C)O1,x,1.5,x,x,x,x,x
COCC(=O)Nc1ccc2c(c1)C(=O)N(C)C[C@@H](OC)[C@@H](C)CN(C(=O)C1CCCC1)[C@H](C)CO2,x,-1.5,x,x,x,x,x
SMILES,Mtb FBA inh,BioA inh,GDH-TPI counter-1,FadD28 binding,3CLpro inhibitor,Mtb FBA inh conf,GDH-TPI counter-2
CC(C)NC(=O)N(C)C[C@@H]1Oc2c(cccc2N(C)C)C(=O)N([C@H](C)CO)C[C@H]1C,x,-1.4,x,x,x,x,x
CC1=C(C(=O)Nc2ccccn2)C(c2cn(C)nc2C)C2=C(CCCC2=O)N1 (configuration not stated),37.0*,x,13.6,-1.1,-2.1,+,171.3*
Nc1ccccc1C(=O)NCc1ccc(F)cc1,77.2*,0.6,10.4,-3.1,7.4,x,+
CNC[C@@H]1Oc2ccc(NS(=O)(=O)c3ccc(Cl)cc3)cc2CC(=O)N([C@H](C)CO)C[C@H]1C,x,-0.7,x,x,x,x,x
O=C(C[C@@H]1CC[C@@H]2[C@H](COC[C@H](O)CN2S(=O)(=O)c2ccc(Oc3ccccc3)cc2)O1)NC1CCC1,x,0.7,x,x,x,x,x
Cc1ccc(NC(=O)CC2(CC(=O)O)CCCC2)cc1,-0.7,-1.9,-6.4,-0.1,3.3,x,x
CC(=O)Nc1nc2ccc(S(=O)(=O)N3CCCC3)cc2s1,0.3,-1.3,3.1,-0.5,4.5,x,x
CC=Cc1ccc2n(c1=O)C[C@H]1[C@H](CO)[C@@H](C(=O)NC3CCC3)[C@@H]2N1Cc1ccccc1 (mixture of isomers),x,-1.6,x,x,x,x,x
Nc1ccccc1NC(=O)c1ccccc1N,61.4*,2.0,7.0,-3.1,1.6,100.7*,87.1*
COc1ccccc1NC(=O)N[C@H]1C=C[C@@H](CC(=O)N[C@H](C)c2ccccc2)O[C@H]1CO,x,0.3,x,x,x,x,x
O=S(=O)(Cc1ccccc1)N1CCN(C2Cc3ccccc3C2)CC1,28.6*,-1.6,8.8,2.6,0.8,+,+
COc1cc(/C=N/N=C2/C(=O)Nc3ccccc32)ccc1O,-6.9,5.4,15.5,-3.1,1.6,x,x
O=C(N/N=C/C(Br)=C/c1ccccc1)c1cccnc1,0.8,u,25.3,-2.8,-8.1,x,x
Cc1cc(N=Cc2c(O)n(-c3cccc(Cl)c3)c(=O)c3ccccc23)no1,56.8*,-1.3,19.5,-3.1,2.2,105.5*,82.6*
O=Cc1cn(-c2ccccc2)nc1-c1cc2c(ccc3ccccc32)oc1=O,12.1,-0.7,-5.6,-2.3,2.2,x,x
COc1cccc(N2CC(=O)N(NC(=O)c3sc4nc(C)cc(C)c4c3N)CC2=O)c1,54.1*,x,5.2,-1.8,3.3,+,175.0*
COc1cccc(NC(=O)N2C[C@@H](O)COC[C@H]3O[C@H](CC(=O)NC4CCCC4)CC[C@@H]32)c1,x,-0.9,x,x,x,x,x
